GLD-1 RNA inh = GLD-1/TGE RNA complex disruptors, primary screen, biochemical, fluorescence polarization; inhibition, % at 5.96 µM; purified GLD-1 + fluorescein TGE RNA; AID 2280, 2010; hit rate 0.44% among 320,000;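 active means percent inhibition above a per-plate cutoff, the plate mean of test compounds plus 3 SD, cut at about 30% in these data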
LANA DNA inh = inhibitors of KSHV C-LANA binding to DNA, primary screen, biochemical, fluorescence polarization, FAM-LBS DNA, MBP-C-LANA, single point; Kaposi's sarcoma herpesvirus LANA C-terminal domain (residues 932-1162) DNA binding; inhibition, % at 9 µM; hit rate 0.078% among 340,000;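 active means highest replicate inhibition at or above 60% at 9 µM, even if other replicates fall short; inactive means all replicates below 60% inhibition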
MCL1-BIM inh = inhibitors of MCL1 binding to BIM-BH3, primary screen, biochemical, fluorescence polarization | GST-MCL1 / FITC-Bim-BH3 fluorescence polarization | inhibition, % at 10.9 µM | Induced myeloid leukemia cell differentiation protein Mcl-1 (Homo sapiens), Q07820 | hit rate 0.68% among 320,000 | AID 2057, 2009;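 active means inhibition above the mean inhibition of all tested compounds plus 3 SD, set per campaign, cut at about 40% in these data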;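 further: higher means more loss of mP so more displacement of Bim peptide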
Target sequence (Q07820 whole entry, looked up): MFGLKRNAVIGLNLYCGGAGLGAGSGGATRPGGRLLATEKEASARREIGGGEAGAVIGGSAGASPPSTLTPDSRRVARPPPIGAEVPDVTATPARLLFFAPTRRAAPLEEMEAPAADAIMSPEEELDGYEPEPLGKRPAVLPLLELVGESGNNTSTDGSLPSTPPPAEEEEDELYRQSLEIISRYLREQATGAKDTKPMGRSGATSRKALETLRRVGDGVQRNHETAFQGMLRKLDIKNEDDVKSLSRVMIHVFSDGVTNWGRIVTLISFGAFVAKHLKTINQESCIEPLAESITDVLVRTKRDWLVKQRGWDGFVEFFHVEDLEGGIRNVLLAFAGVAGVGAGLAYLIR
E coli Lon inh = inhibitors of E. coli Lon protease, primary screen, biochemical, fluorescence polarization; P0A9M0; purified E. coli Lon protease; inhibition, % at 7.94 µM; hit rate 0.42% among 360,000; in the data active means inhibition above about 13%, passing the limit was not always enough
Keap1 Nrf2 FP = Keap1-Nrf2 protein-protein interaction inhibitors, primary screen, biochemical, fluorescence polarization, single point | Keap1 Kelch-Nrf2 peptide fluorescence polarization, 1536-well | hit rate 0.15% among 340,000 | inhibition, % at 9.4 µM | AID 504523, 2011; in the data active means inhibition above about 12%;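 further: human Keap1 Kelch domain with fluorescein labeled Nrf2 9mer peptide probe; higher means more block of Keap1 binding to Nrf2 peptide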
Bcl-xL primary = inhibitors of human Bcl-xL, primary screen, biochemical, fluorescence polarization, HTS | hit rate 0.7% among 320,000 | inhibition, % at 10.9 µM | AID 2129, 2009 | GST-Bcl-xL / FITC-Bim BH3 peptide fluorescence polarization | Bcl-2-like protein 1 (Homo sapiens), Q07817;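 active means inhibition above the mean of all tested compounds plus 3 SD, cutoff set per campaign, cut at about 30% in these data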;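 further: inhibitors lower millipolarization by displacing the labeled peptide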
Bcl-xL conf = Bcl-xL inhibitors blocking Bim BH3 binding, confirmation, counter-screen for MCL1 inhibitor project, biochemical, fluorescence polarization | shares compounds with MCL1-BIM inh | GST-Bcl-xL / FITC-Bim BH3 peptide FP binding | inhibition, % at 10.9 µM | hit rate 54% among 1,700;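 active means inhibition above a cutoff equal to the mean inhibition of all tested compounds plus 3 SD, cut at about 30% in these data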
MCL1 BIM confirm = inhibitors of MCL1 binding to BIM-BH3, confirmation, biochemical, fluorescence polarization, triplicate. shares compounds with MCL1-BIM inh. GST-MCL1 / FITC-Bim-BH3 fluorescence polarization. inhibition, % at 10.9 µM. hit rate 61% among 1,700;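 active means inhibition above the average of all tested compounds plus 3 SD, cut at about 40% in these data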
Hits are given with their value; i = inactive; nt = not tested or not shown. In the library only some 1.3% were active in any assay of this set; here they are far more common.

SMILES | GLD-1 RNA inh | LANA DNA inh | MCL1-BIM inh | E coli Lon inh | Keap1 Nrf2 FP | Bcl-xL primary | Bcl-xL conf | MCL1 BIM confirm
CCOC(=O)c1ccc2c(c1)C1C=CCC1C(C(=O)O)N2 (stereo unspecified) | i | nt | 113.1 | nt | nt | 64.3 | 54.5 | 97.1
CC(=O)Nc1ccc2cc3ccc(NC(C)=O)cc3nc2c1 | i | i | 62.8 | i | i | 60.2 | 155.6 | 194.8
O=C(NCCO)c1ccc2nc(-c3ccco3)c(-c3ccco3)nc2c1 | i | i | 56 | i | i | 43 | 60 | 77
Nc1c(C(=O)NC2CC2)sc2nc3c(c(-c4ccco4)c12)CC/C3=C/c1ccco1 | 84.8 | i | 115.0 | i | i | 72.9 | 64.0 | 95.6
O=C(O)c1cc(N=Nc2c(O)ccc3ccccc23)cc(C(=O)O)c1 | nt | i | nt | i | i | nt | nt | nt
COc1ccc(S(=O)(=O)c2c(N)n(Cc3ccco3)c3nc4ccccc4nc23)cc1 | 117 | i | 105 | i | i | 101 | i | i
Cc1cc(-c2cccc(Br)c2)c(C#N)c(N)n1 | i | i | i | i | i | i | nt | nt
COc1ccc(NC(=O)/C=C/c2cccc(F)c2)cn1 | 47 | i | 75 | i | i | 75 | 54 | 68
CC(=O)NN1C(=O)/C(=C\c2ccccc2)SC1=S | i | i | i | i | i | i | nt | nt
O=C(CC1NCCc2ccccc21)Nc1ccc(Cl)cc1 (stereo unspecified) | i | i | i | i | i | i | nt | nt
O=C(CCN1C(=O)/C(=C\c2ccco2)SC1=S)Nc1ccc(C(=O)O)c(O)c1 | i | 83 | 64 | i | i | 31 | i | i
COc1cc(C2NC(=O)CCC2[N+](=O)[O-])cc(OC)c1OC (stereo unspecified) | i | i | i | i | i | i | nt | nt
CCOc1ccc(N2C(=O)C3Sc4[nH]c(=O)sc4C(/C=C/c4ccccc4)C3C2=O)cc1 (stereo unspecified) | 42 | i | 42 | i | i | 57 | i | i
O=C(CCN1C(=O)/C(=C/c2ccco2)SC1=S)Nc1ccc(C(=O)O)c(O)c1 | i | 88 | 65 | i | i | i | 32 | 54
CCC(C)Cn1cnc2c(SCc3ccccn3)nc(N)nc21 (stereo unspecified) | nt | i | nt | i | i | nt | nt | nt
CCCCN(CC(=O)NC1CC1)S(=O)(=O)c1ccc(OCC)cc1 | i | i | i | i | i | i | nt | nt
CCCCNC(=O)CSc1nc2ccccc2c(=O)n1CC1COc2ccccc2O1 (stereo unspecified) | i | i | i | i | i | i | nt | nt
CCOc1ccc(/C=C2\SC(=S)NC2=O)cc1OC | i | i | i | i | i | i | nt | nt
CC(C)(C)OC(=O)C[C@@H]1C/C=C\C[C@@H](CC(=O)NCCO)C(=O)N[C@H](Cc2ccccc2)COC1=O | i | i | nt | i | i | nt | nt | nt
Cc1c(NC(=S)N2CCN(c3cccc(Cl)c3)CC2)c(=O)n(-c2ccccc2)n1C | i | i | i | i | i | i | nt | nt
COc1ccc(OC)c(NC(=O)COC(=O)c2cc3c(s2)CCC3)c1 | i | i | 57 | i | i | i | i | 43
CC(=O)NN1C(=O)/C(=C/c2ccc(Br)o2)SC1=S | i | i | 45 | i | i | i | i | i
COc1cccc(C(=O)NCCS(=O)(=O)NCc2ccc(Cl)cc2)c1 | i | i | i | i | i | i | nt | nt
